# Shown are actives, neighbours in structure and some others; about 2.6% of the full set was active somewhere.
# EWS-Fli block – EWS/Fli transcriptional activity inhibition. A673 NR0B1-luciferase reporter, viability-normalised. inhibition, % at 12.6 µM. hit rate 0.67% among 350,000;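 active = mean inhibition of at least 50% after viability correction, with every replicate also passing that limit; inconclusive = mean reaches 50% but only one of two replicates passes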;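 note: firefly luciferase signal divided by Alamar Blue viability fluorescence both relative to DMSO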
# KKLEB cytotox – reduces viability of KKLEB cystic fibrosis airway cells | KKLEB CF airway cells viability, ATPlite luminescence, overnight; active compounds read low; cells stimulated with P. aeruginosa culture filtrate | activity change (cytotoxicity), % at 5 µM | hit rate 0.36% among 360,000;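 active = corrected activity change at or below -50% at 5 µM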
# TWEAK Fn14 block – inhibitors of TWEAK-Fn14 interaction signaling; TWEAK-stimulated Fn14 reporter cells, luciferase luminescence, 8 h; hit rate 2% among 360,000; inhibition, % at 10 µM; in the data active = inhibition above about 50%
# CF NFkB inh – blocks PAF-induced NF-kB reporter in cystic fibrosis cells; KKLEB NF-kB-GFP reporter, GFP fluorescence overnight; inhibition, % at 5 µM; hit rate 0.86% among 360,000;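 active = at least 50% inhibition at 5 µM, scaled per plate between neutral and stimulator controls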;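 note: PAF is a Pseudomonas aeruginosa culture filtrate used as stimulus; plate controls were PAF-stimulated DMSO wells for no effect and unstimulated DMSO wells for full effect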
# TROY NFkB inh – inhibitors of TROY-dependent NF-kB signaling. Q293 LMP1-TROYcd NF-kB luciferase reporter, 4 h. AID 1347056. inhibition, % at 10 µM. hit rate 0.98% among 360,000;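 active = compounds whose plate-normalised and pattern-corrected inhibition of the luciferase reporter signal at the single screening dose is 50% or more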
# LGR2 antag – blocks bursicon-induced cAMP signaling via Drosophila LGR2; HEK293 LGR2, CRE-luciferase, bursicon-stimulated, 4 h; inhibition, % at 9.99 µM; hit rate 0.35% among 380,000;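 active = drop in luminescence signal, shown as inhibition above about 50% in the replicate tests, limit read from the data, passing the limit was not always enough; inconclusive = probably only some replicates passing the limit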;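 note: agonist challenge used bursicon conditioned medium at about half maximal strength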
# Active calls of the source: *; ? = inconclusive; . = no result shown.
SMILES,EWS-Fli block,KKLEB cytotox,TWEAK Fn14 block,CF NFkB inh,TROY NFkB inh,LGR2 antag
C[C@@H]1CN([C@H](C)CO)C(=O)c2cc(C#Cc3ccncc3)cnc2O[C@@H]1CN(C)S(=O)(=O)c1ccccc1F,-5,.,.,.,.,2
COc1ccc(-c2nc(N/N=C(\C)c3ccc(O)cc3)c3ccccc3n2)cc1,-62,-21,-9,56*,-31,-18
C[C@@H](NC(=O)C[C@H]1CC[C@@H](NC(=O)C2CCOCC2)[C@@H](CO)O1)c1ccccc1,4,.,.,.,.,3
Cc1ccc(S(=O)(=O)Nc2ccc3c(c2)CC(=O)N([C@H](C)CO)C[C@@H](C)[C@H](CN(C)S(=O)(=O)c2ccc(C)cc2)O3)cc1,-3,.,.,.,.,-3
CCOc1ccc(Nc2nc(N)c3ccccc3n2)cc1,69*,-56*,92*,-8,61*,96*
C[C@H](CO)N1C[C@H](C)[C@@H](CN(C)Cc2ccc(C(=O)O)cc2)Oc2ccc(NC(=O)Nc3ccc4c(c3)OCO4)cc2C1=O,-10,.,.,.,.,-2
Cc1ccc(C(=O)Nc2sc(C)c(-c3ccccc3)c2C(N)=O)cc1[N+](=O)[O-],.,-14,98*,30,87*,.
CC(C)NC(=O)Nc1ccc2c(c1)C(=O)N([C@H](C)CO)C[C@H](C)[C@@H](CN(C)S(=O)(=O)c1ccccc1)OCCCC[C@H](C)O2,1,.,.,.,.,2
Cc1c(N=Nc2c(-c3ccc([N+](=O)[O-])cc3)[nH]n(C(N)=S)c2=O)cccc1[N+](=O)[O-],35,-46,70*,26,47,35
O=C(O)C[C@@H]1C=C[C@@H](NC(=O)c2ccccc2F)[C@H](CO)O1,2,.,.,.,.,9
O=C(/C=C/c1ccccc1)CC(O)(c1ccccc1)C(F)(F)C(F)F (stereo unspecified),66*,-34,69*,23,64*,?
C[C@H]1CN([C@@H](C)CO)C(=O)Cc2cc(NC(=O)Cn3cnnn3)ccc2O[C@@H]1CN(C)C(=O)Nc1ccc(F)cc1,-9,.,.,.,.,6
CC1=CC(=O)c2ccccc2C1=O,-5,-16,10,62*,15,-7
CN1CCN(C(=O)C[C@H]2C=C[C@H](NC(=O)c3ccc4c(c3)OCO4)[C@@H](CO)O2)CC1,8,.,.,.,.,13
Cc1ccc(/C=N/Nc2nc3ccccc3[nH]2)s1,.,4,50*,-42,-57,-84
CCCN(C)C[C@H]1OCCCC[C@H](C)Oc2ccc(NC(=O)C3CCCCC3)cc2C(=O)N([C@H](C)CO)C[C@H]1C,-3,.,.,.,.,9
Cc1nn(Cc2ccc(Cl)cc2)c(C)c1NC(=O)c1noc2c1CCc1ccccc1-2,-7,-12,69*,-7,57*,3
CCCOc1ccc(C(=O)C(CN2CCCC2)c2ccccc2)cc1 (stereo unspecified),61*,-61*,33,38,16,27
CCCN(C)C[C@H]1OCCCC[C@@H](C)Oc2ccc(NS(=O)(=O)c3cn(C)cn3)cc2C(=O)N([C@@H](C)CO)C[C@H]1C,-5,.,.,.,.,-8
Clc1cccc(-c2cc3nc4c(c(N5CCOCC5)n3n2)CCCC4)c1,.,-11,6,18,28,.
Cc1ccc(OCC(O)CNC2CCCC2)c(C)c1 (stereo unspecified),5,-6,-6,-7,-10,-3
CC(C)c1ccc(-c2cc(C(=O)N3N=C(C(F)F)CC3(O)C(F)F)c3ccccc3n2)cc1 (stereo unspecified),.,2,28,6,-11,.
Cc1ccc(C(=O)Nc2ncc3c(Cl)cccc3n2)cc1,.,-29,82*,-5,39,.
O=C(Nc1ccccn1)c1onc2c1CCCC2,.,-7,89*,-7,59*,79*
COc1cccc(S(=O)(=O)Nc2ccc3c(c2)[C@@H]2C[C@@H](CC(=O)NCc4ccc(Cl)cc4)O[C@@H](CO)[C@@H]2O3)c1,55*,-23,14,19,27,-6
SMILES,EWS-Fli block,KKLEB cytotox,TWEAK Fn14 block,CF NFkB inh,TROY NFkB inh,LGR2 antag
COc1ccc(N(CC(=O)Nc2ccc3c(c2)OCO3)S(C)(=O)=O)c(OC)c1,.,1,-19,0,-8,.
O=C(C[C@@H]1C=C[C@@H](NC(=O)C2CCOCC2)[C@H](CO)O1)Nc1nccs1,-8,.,.,.,.,30
O=S(=O)(c1cccc(NC(=S)N2CCN(c3ccccc3F)CC2)c1)C(F)F,-7,8,51*,17,14,18
Cc1ccc2oc(-c3cccc(N)c3)nc2c1,27,-1,51*,-48,3,-2
COc1ccc(C#Cc2cnc3c(c2)C(=O)N([C@@H](C)CO)C[C@H](C)[C@@H](CN(C)C(=O)CC2CC2)O3)cc1,-3,.,.,.,.,-6
CS(=O)(=O)Nc1ccc2c(c1)[C@@H]1C[C@@H](CC(=O)NCc3ccc(Oc4ccccc4)cc3)O[C@@H](CO)[C@@H]1O2,55*,.,.,.,.,-28
COCCOC(=O)c1[nH]c2c(c1C)C(=O)CC(c1cccs1)C2 (stereo unspecified),61*,2,2,29,28,-2
O=C(NCC1CC1)C1Cc2c(-c3ccc(Cl)cc3)ccnc2O1 (stereo unspecified),-1,-10,7,25,7,2
Cn1nc(-c2ccc(N3CCOCC3)c(NS(=O)(=O)c3ccc(Cl)cc3)c2)c2ccccc2c1=O,.,-4,61*,-28,.,.
C[C@@H]1CN([C@H](C)CO)C(=O)c2cc(NS(=O)(=O)c3cccs3)ccc2O[C@@H]1CN(C)Cc1ccc(C(=O)Nc2ccccc2N)cc1,-18,.,.,.,.,-32
Cc1nnnn1/C(=C\c1ccccc1)C(=O)OCC(=O)NC(C)(C)C,.,-10,50*,11,21,21
O=C(COc1ccccc1[N+](=O)[O-])Nc1ccc(N2CCN(C(=O)c3cccs3)CC2)cc1,-8,-18,72*,-19,76*,75*
CO[C@@H]1CN(C)C(=O)c2ccc(NC(C)=O)cc2OC[C@H](C)N(C(=O)c2ccncc2)C[C@H]1C,-1,.,.,.,.,13
CN1/C(=C\C(=S)NC(=O)c2cccc(Br)c2)C(C)(C)c2ccccc21,-3,-5,72*,-9,37,.
Cc1cc(C(=O)NC2CCCc3c2cnn3-c2ccc(C(C)(C)C)cc2)nn1C (stereo unspecified),40,9,61*,-9,39,1
Cc1ccc[n+](CC(=O)Nc2nc3ccccc3s2)c1,8,5,64*,-15,81*,1
CCO[C@H]1OC(C(=O)N2CCCCCCC2)=C[C@@H](C2CC2)[C@@H]1CCCO,0,.,.,.,.,.
CNC[C@H]1OCCCC[C@@H](C)Oc2ccc(NC(=O)Nc3ccc4c(c3)OCO4)cc2C(=O)N([C@@H](C)CO)C[C@@H]1C,3,.,.,.,.,-6
CNC(=O)C[C@@H]1CC[C@H]2[C@H](COc3ccc(NC(=O)Nc4ccc(F)c(F)c4)cc3C(=O)N2C)O1,-11,.,.,.,.,-21
C[C@@H]1CN([C@@H](C)CO)C(=O)c2cccc(NS(=O)(=O)c3ccc(Cl)cc3)c2O[C@H]1CN(C)Cc1ccc(C(=O)O)cc1,-1,.,.,.,.,-1
Cc1ccc(C(C)C)c(OCc2ccc(C(=O)N/N=C/c3ccc(C(=O)O)cc3)cc2)c1,32,-1,11,8,-24,-59
COc1ccc(-c2cc(C(=O)O)c(C)o2)cc1OC,.,4,98*,-12,59*,.
O=C(CSc1nc2ccc(Cl)cc2[nH]1)NC1CCCc2ccccc21 (stereo unspecified),-12,1,63*,2,52*,-18
C[C@H]1CN([C@@H](C)CO)C(=O)c2cc(NC(=O)C3CCCCC3)ccc2O[C@@H]1CN(C)C,0,.,.,.,.,-2
Cc1ccc(-n2nnc(-c3nccs3)n2)cc1,82*,-52*,94*,-2,66*,-12
O=C(O)c1cccc(COc2ccccc2Cl)c1,86*,-6,73*,-19,-10,101*

# High-throughput results from PubChem BioAssay.
